Laboratory results reported in PubChem BioAssay (Tox21).
Results filed as inconclusive are left out. Entries that show only a call come without a potency. Activity calls are given as the source filed them. The call rests on the fitted dose curve; in most records, active means well fitted cell-killing curve with a large enough effect in the repeat runs; inconclusive means weak or mixed curves, or effect the other way; inactive means flat fitted curve, though single readings scatter.

Test: qHTS RealTime-Glo MT Cell Viability Assay in HepG2 cells - 40 hour (AID 1224870); further: nearly all actives have a fitted effect of over 50% in size
Details: RealTime-Glo luminescence; series mostly up to 76.8 µM
Source text: National Center for Advancing Translational Sciences [NCATS]
NIH Chemical Genomics Center [NCGC]
U.S. Environmental Protection Agency [EPA]
National Institutes of Environmental Health Sciences [NIEHS]
National Toxicology Program [NTP]
U.S. Food and Drug Administration [FDA]
Measure of cell viability is critical in the cell-base assay. Analysis of cell viability is necessary for the characterization of cell responses to cytotoxic drugs and environmental stress. A RealTime-Glo MT Cell Viability Assay to monitor cell viability in real time of continues cell culture during 40 hours of compound treatment was used to screen Tox21 10K library compounds in HepG2 cells. The RealTime-Glo MT Cell Viability Assay is a nonlytic, homogeneous, bioluminescent method to measure cell viability in real time using a simple, plate-based method. The assay involves adding NanoLuc luciferase and a cell-permeant prosubstrate to cells in culture. Viable cells reduce the proprietary prosubstrate to generate a substrate for NanoLuc luciferase. This substrate diffuses from cells into the surrounding culture medium, where it is rapidly used by the NanoLuc Enzyme to produce a luminescent signal. The signal correlates with the number of viable cells, making the assay well suited for cytotoxicity studies.
Tox21 Assay Protocol Summary:
The mixture of HepG2 cell suspension and reagents were dispensed at 600cells/6 ul/well in 1536-well tissue culture treated black solid bottom plates using a Multidrop dispenser. After the assay plates were incubated at a 37 C/5% CO2 incubator for 5 hours, 23 nL of compounds dissolved in DMSO, positive and negative controls was transferred to the assay plate by a pintool work station. The plates were incubated at 37 C for 40 hours. The luminescence intensity were measured at 0h, 8h, 16h, 24h, 32h and 40h time points using ViewLux plate reader during compound treatment.

Row | SMILES | Potency
1 | O=C(O)c1ccccc1-n1cc(C(=O)O)c(=O)c2cc(Nc3c(F)cc(F)cc3Cl)c(Cl)cc21 | inactive
2 | CC(C)(C(=O)O)c1ccc(C(O)CCCN2CCC(C(O)(c3ccccc3)c3ccccc3)CC2)cc1 (stereo not given) | inactive
3 | CCc1c(C)[nH]c2c1C(=O)C(CN1CCOCC1)CC2 (stereo not given) | inactive
4 | CC(Cc1ccccc1)(NC(=O)CN)c1ccccc1 (stereo not given) | inactive
5 | O=C1c2ccccc2C(=O)C1c1ccc2ccccc2n1 | inactive
6 | CCC(=O)O[C@]1(C(=O)COC)[C@@H](C)C[C@H]2[C@@H]3CCC4=CC(=O)C=C[C@]4(C)C3(F)[C@@H](O)C[C@@]21C (stereo not given in full) | inactive
7 | CNc1ccccc1 | inactive
8 | CCOCCn1c(N2CCCN(C)CC2)nc2ccccc21 | inactive
9 | O=c1[nH]nc(-c2ccc([N+](=O)[O-])o2)o1 | inactive
10 | CCn1nc(Cc2ccccc2)cc1C1CCN(C[C@H]2C[C@H](N(C)[C@@H](C(=O)O)C(C)C)C[C@@H]2c2cccc(F)c2)CC1 | inactive
11 | CC/C=C\CCO | inactive
12 | CC(O)CN (stereo not given) | inactive
13 | Nc1ccccc1Nc1ccccc1 | inactive
14 | O=C(O)COCC(=O)O | inactive
15 | CCCN(C1CCN(C(=O)C2CCNCC2)CC1)[C@@H]1CCc2ccc(OC)cc2C1 | inactive
16 | Cc1cc(C)n(CO)n1 | inactive
17 | Cc1cccc(C)c1NC(=O)CN1CCCC1 | inactive
18 | CC(C)C/C=C(\C=O)c1ccccc1 | inactive
19 | Cc1ccc(NC(=O)c2ccc(CN3CCN(C)CC3)cc2)cc1Nc1nccc(-c2cccnc2)n1 | inactive
20 | COc1cc(CNC(=O)CCCC/C=C/C(C)C)ccc1O | inactive

Row | SMILES | Potency
21 | O=C(c1ccco1)N1CCNCC1 | inactive
22 | Nc1ncnc2c1ncn2[C@@H]1O[C@H](CO)[C@@H](O)[C@H]1O | inactive
23 | c1ccc(CN(Cc2ccccc2)Cc2ccccc2)cc1 | inactive
24 | O=[N+]([O-])c1ccccc1CCO | inactive
25 | COC(=O)/C=C/C(C)=C\C=C\C(C)=C\C=C\C=C(C)\C=C\C=C(C)\C=C\C(=O)O | inactive
26 | C=CC(C)CCC=C(C)C (stereo not given) | inactive
27 | CCc1ccc(C(=O)C(C)CN2CCCCC2)cc1 (stereo not given) | inactive
28 | CC(C)(C)c1ccc(CCC=O)cc1 | inactive
29 | CC(C)Oc1ccccc1O | inactive
30 | CCC(C)CCCC(C)(C)O (stereo not given) | inactive
31 | Cc1cc(SC2=C(O)C[C@@](CCc3ccc(N)cc3)(C(C)C)OC2=O)c(C(C)(C)C)cc1CO | inactive
32 | C=C[Si]1(C)O[Si](C)(C=C)O[Si](C)(C=C)O[Si](C)(C=C)O1 (stereo not given) | inactive
33 | CCOC(=O)CC(O)(CC(=O)OCC)C(=O)OCC | inactive
34 | Cc1cc(C)c(C)c(O)c1 | inactive
35 | O=C(Nc1ccc2c(c1)Cc1ccccc1-2)C(F)(F)F | inactive
36 | CC(O)C(C)O (stereo not given) | inactive
37 | CCCC1CCOC(C)S1 (stereo not given) | inactive
38 | CC(CC(C#N)(c1ccccc1)C(C)C)N(C)C (stereo not given) | inactive
39 | CCCCCO | inactive
40 | Cc1c(N=C=O)cccc1N=C=O | inactive
